Assay results published in PubChem BioAssay AID651784 (National Center for Advancing Translational Sciences (NCATS), 2012).
Inconclusive results are not listed. Calls of active or inactive are those of the source. The call rests on the fitted dose curve; in most records, active means well fitted inhibition curve with a large enough effect; inconclusive means small, poorly fitted or top-dose-only effect; inactive means no such curve, though single readings can be large or run the other way.

Test: Acumen qHTS Assay for Inhibitors of the mTORC1 Signaling Pathway in MEF (Tsc2-/-, p53-/-) Cells: Hit Validation;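 further: phospho-rpS6 Ser235/236 immunofluorescence normalized to propidium iodide cell count; nearly all actives have a fitted effect of over 65% in size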;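 on activity change, negative = inhibition: cells exposed to compound for 24 hours; plate controls were DMSO for no effect and 7.5 nM rapamycin control for full effect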
Details: Acumen imaging; activity change, negative = inhibition: at 37.3 µM (top of the series)
Potency means the concentration at half of the fitted maximal effect.

| Structure (SMILES) | activity change, negative = inhibition [%] | Potency |
| --- | --- | --- |
| CC(=O)N1CCCc2cc(S(=O)(=O)N(Cc3ccccc3)C(C)C)ccc21 | -22.8 | – |
| Cc1ccc(C)c(N2CCN(CCCNC(=O)Nc3ccc(Cl)cc3)CC2)c1 | -77 | – |
| CCS(=O)(=O)c1ncc(Cl)c(C(=O)N2CCN(c3cccc(Cl)c3)CC2)n1 | – | 1.31 µM (active) |
| COc1ccc(N2CC(c3nc(-c4cc(OC)c(OC)c(OC)c4)no3)CC2=O)cc1Cl (stereo not drawn) | 5.08 | – |
| Cc1oc(-c2ccccc2F)nc1Cn1c(SCc2cccc(Cl)c2)nc2ccncc21 | -12.7 | – |
| COc1ccc(Oc2nc3c(C)cccn3c(=O)c2/C=C(\C#N)c2nc3ccccc3[nH]2)cc1 | 11.5 | – |
| CC(C)N(C(=O)CSc1nc2ccc(Cl)cc2[nH]1)c1ccccc1 | -16 | – |
| COc1ccc(OCC(=O)NCc2ccc3c(c2)CCN3C(=O)c2cccc(C)c2)cc1 | -87.8 | – |
| CCCCCn1c(=N)n(CC(O)COc2cccc(C)c2)c2ccccc21 (stereo not drawn) | – | 5.85 µM (active) |
| COc1cc(Cl)c(C)cc1Nc1c2c(nc3ccccc13)CCC2 | – | 0.927 µM (active) |
| Cc1ccc(NC(=O)c2nc(S(=O)(=O)Cc3cccc(C)c3)ncc2Cl)cc1 | -108 | – |
| CCOc1ccc(C(=O)Nc2ccc3nc4c(c(Nc5ccccc5OC)c3c2)CCCC4)cc1 | -66.6 | – |
| Cc1cccc(N2CCN(c3ncnc4c3nc3n4CCCCC3)CC2C)c1 (stereo not drawn) | – | 3.29 µM (active) |
| Cc1ccc(Nc2nc(C(N)=O)c(NC(=O)c3ccccc3Br)s2)cc1 | – | 5.85 µM (active) |
| C#CCN1C(=O)C(O)(CC(=O)c2ccc(OC)c(OC)c2)c2cc(Br)ccc21 (stereo not drawn) | -24.1 | – |
| CCCCOc1ccc(CN2C(=O)C(=O)c3cc(Br)cc(C)c32)cc1OC | – | 4.65 µM (active) |
| CCc1ccc(NC(=O)CSc2nccn2C2CCCC2)cc1 | -3.21 | – |
| Cc1nn(C(C)C(=O)NC2CCC(C)CC2)c(=O)c2c1sc1ccccc12 (stereo not drawn) | -5.69 | – |
| Cc1nc2scc(C)n2c(=O)c1S(=O)(=O)Nc1ccc(N2CCOCC2)c(Cl)c1 | – | 1.47 µM (active) |

| Structure (SMILES) | activity change, negative = inhibition [%] | Potency |
| --- | --- | --- |
| CCOc1ccc(NC(=O)CSc2oc(-c3ccccc3)nc2S(=O)(=O)c2ccc(Cl)cc2)cc1 | -112 | – |
| CC(C)Oc1ccc(CNC(=O)c2ccc3nc(SCc4ccc(F)cc4)n(C)c3c2)cc1 | -8.96 | – |
| COc1ccc(Cn2c(C(=O)O)c(CNCc3ccc(SC)cc3)c3ccc(OC)cc32)cc1 | -12.2 | – |
| CN(c1ccccc1)S(=O)(=O)c1ccc(NC(=O)c2nc(S(C)(=O)=O)ncc2Cl)cc1 | – | 1.47 µM (active) |
| COc1cccc(-c2nc(S(=O)(=O)c3ccc(Cl)cc3)c(NCc3ccccc3)o2)c1 | 29.5 | – |
| CCOc1cc(CNc2ccc(O)cc2)ccc1OCc1ccc(Cl)cc1 | -17.1 | – |
| Cc1cccc(-n2nnnc2S(C)(=O)=O)c1 | -92 | – |
| c1ccc(N2CCN(c3ncnc4[nH]ncc34)CC2)cc1 | 6.17 | – |
| O=C(Nc1ccc(F)c(Cl)c1)c1cc(S(=O)(=O)N2CCCc3ccccc32)ccc1F | -51.1 | – |
| Cc1ccc(C)c(NC(=O)Nc2cc3c(cc2N2CCCCC2)n(C)c(=O)n3C)c1 | 3.56 | – |
| Cc1ccc(CN2C(=O)C(=O)c3cc(Br)cc(C)c32)cc1 | – | 9.27 µM (active) |
| COc1ccc(CCNC(=O)CCCn2nc(C)c3sc4ccccc4c3c2=O)cc1OC | -12 | – |
| O=S(=O)(c1cccc2cnccc12)N1CCCNCC1 | -7.7 | – |
| Cc1c(C(=O)OC2CCC(C)CC2)[nH]c2c1C(=O)CC(c1ccc(F)cc1)C2 (stereo not drawn) | – | 1.04 µM (active) |
| Cc1cccc(OCc2ccc(-c3nc(C#N)c(NCCN(C)C)o3)o2)c1 | 0.2 | – |
| CC(C)S(=O)(=O)c1oc(-c2cccs2)nc1S(=O)(=O)c1ccc(F)cc1 | – | 0.736 µM (active) |
| Cc1ccccc1C(=O)N1CCN(CCc2ccccn2)CC1 | -26.5 | – |
| Cc1cccc(C)c1Nc1sc(C(=O)c2ccccc2)c(N)c1S(=O)(=O)c1ccccc1 | – | 2.61 µM (active) |
| O=C(Cn1c(=O)n(Cc2ccc3c(c2)OCO3)c(=O)c2ccc(C(=O)NC3CCCCC3)cc21)Nc1ccccc1F | -94.5 | – |
